Source: the supplement of paper PMC10849652
Of roughly 8,800 targets only a part is listed; those with a hit were picked by preference. About 0.5% of all pairs of compound and target were hits. A number with no mark means an inactive call.

Tests used:
Experiment in all cases: log2 fold change, soluble protein after heating vs DMSO (PISA); higher = thermal stabilisation; K562 lysate, 10 uM; active = over 0.2 and 3.5 SD of the protein, either way, in both replicates (recomputed)
[1] = compound: C#Cc1cccc(Nc2ncnc3cc(OCCOC)c(OCCOC)cc23)c1 [erlotinib]
How it was run: (§1)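 Following dounce homogenisation of K562 pellets in PBS pH 7.4 with 1 mM MgCl2, crude extract at 1 mg/mL protein was incubated for 30 min with 10 μM compound. Aliquots were then heated for 3 min over 48°C-58°C and pooled, NP-40 was added to 0.5% at 4°C, and soluble protein was recovered as the supernatant at 21,000xg for 90 min. Channel-sum-equalised TMTpro 16plex LC-MS/MS quantified this protein. Each value, from duplicates, is a log-two fold change in thermal stability relative to solvent controls.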

[2] = compound: C/C(=N\NC(=O)C1=CC(=CC=C1)S(=O)(=O)N2CCOCC2)/C3=C(C=CC(=C3)Cl)O
How it was run: as §1

[3] = compound: C1=CC(=CC=C1C2=NC3=C(N2)C=C(C=C3)C(=O)N)OC4=CC=C(C=C4)Cl
How it was run: as §1

[4] = compound: C1=CC2=C(C=CC(=C2)/C=C\3/C(=O)NC(=NCC4=CC=CS4)S3)N=C1
How it was run: as §1

[5] = compound: C1=CC2=NC=CN=C2C=C1/C=C/3\C(=O)NC(=O)S3
How it was run: as §1

[6] = compound: C1=CC=C(C=C1)C2=NC(=C(N2)C3=CC=NC=C3)C4=CC(=C(C=C4)Cl)O
How it was run: as §1

[7] = compound: C1=CC=C2C(=C1)C3=NNC4=CC=CC(=C43)C2=O
How it was run: as §1

[8] = compound: C1CCN(C1)C(=O)NC2=CC=CC(=C2)NC3=NC=C(C(=N3)NCCC4=CN=CN4)Br
How it was run: as §1

[9] = compound: C1CN(CCC1(CC2=CC=C(C=C2)Cl)N)C3=NC=NC4=C3C=CN4
How it was run: as §1

[10] = compound: C1COCCN1CCN2C3=CC=CC=C3N=C2NC(=O)C4=CC(=CC=C4)[N+](=O)[O-] [IRAK-1-4 Inhibitor I]
How it was run: as §1

[11] = compound: C=CC(=O)N1CCC[C@@H](n2nc(-c3ccc(Oc4ccccc4)cc3)c3c(N)ncnc32)C1 [ibrutinib]
How it was run: as §1

[12] = compound: CC(=O)c1cnc2ccc(-c3cc(Cl)c(O)c(Cl)c3)nc2c1N[C@H]1CC[C@H](CN(C)C)CC1
How it was run: as §1

[13] = compound: CC(C)(C)Cn1c(N)nc2ccc(-c3[nH]c(C(C)(C)C)nc3-c3ccc(F)cc3)nc21 [ralimetinib]
How it was run: as §1

[14] = compound: CC(C)(O)CC(=O)NCCn1ccc2ncnc(Nc3ccc(Oc4cccc(C(F)(F)F)c4)c(Cl)c3)c21
How it was run: as §1

[15] = compound: CC(C)C1=C2N=C(C=C(N2N=C1)NCC3=CC=CC=C3)NCCCCCCN
How it was run: as §1

[16] = compound: CC1=C(C(CC(=O)N1)C2=CC=C(C=C2)C(F)(F)F)C(=O)NC3=C(C=C4C(=C3)C=NN4)F
How it was run: as §1

[17] = compound: CC1=C(C2=C(C=C1)C(=O)C3=CC=CC=C3N2CCCN)C
How it was run: as §1

[18] = compound: CC1=C(C=C(C=C1)NC(=O)C2=CC(=CC=C2)C(C)(C)C#N)NC3=CC4=C(C=C3)N=CN(C4=O)C
How it was run: as §1

[19] = compound: CC1=C(C=C(C=C1)NC(=O)C2=CC(=CC=C2)N(C)C)NC(=O)C3=CC=C(C=C3)O
How it was run: as §1

[20] = compound: CC1=CC=C(C=C1)SC2=C3C=C(SC3=CN=C2)C(=O)N
How it was run: as §1

Chain of UniProt Q9UMZ2 (Q9UMZ2 whole entry, looked up): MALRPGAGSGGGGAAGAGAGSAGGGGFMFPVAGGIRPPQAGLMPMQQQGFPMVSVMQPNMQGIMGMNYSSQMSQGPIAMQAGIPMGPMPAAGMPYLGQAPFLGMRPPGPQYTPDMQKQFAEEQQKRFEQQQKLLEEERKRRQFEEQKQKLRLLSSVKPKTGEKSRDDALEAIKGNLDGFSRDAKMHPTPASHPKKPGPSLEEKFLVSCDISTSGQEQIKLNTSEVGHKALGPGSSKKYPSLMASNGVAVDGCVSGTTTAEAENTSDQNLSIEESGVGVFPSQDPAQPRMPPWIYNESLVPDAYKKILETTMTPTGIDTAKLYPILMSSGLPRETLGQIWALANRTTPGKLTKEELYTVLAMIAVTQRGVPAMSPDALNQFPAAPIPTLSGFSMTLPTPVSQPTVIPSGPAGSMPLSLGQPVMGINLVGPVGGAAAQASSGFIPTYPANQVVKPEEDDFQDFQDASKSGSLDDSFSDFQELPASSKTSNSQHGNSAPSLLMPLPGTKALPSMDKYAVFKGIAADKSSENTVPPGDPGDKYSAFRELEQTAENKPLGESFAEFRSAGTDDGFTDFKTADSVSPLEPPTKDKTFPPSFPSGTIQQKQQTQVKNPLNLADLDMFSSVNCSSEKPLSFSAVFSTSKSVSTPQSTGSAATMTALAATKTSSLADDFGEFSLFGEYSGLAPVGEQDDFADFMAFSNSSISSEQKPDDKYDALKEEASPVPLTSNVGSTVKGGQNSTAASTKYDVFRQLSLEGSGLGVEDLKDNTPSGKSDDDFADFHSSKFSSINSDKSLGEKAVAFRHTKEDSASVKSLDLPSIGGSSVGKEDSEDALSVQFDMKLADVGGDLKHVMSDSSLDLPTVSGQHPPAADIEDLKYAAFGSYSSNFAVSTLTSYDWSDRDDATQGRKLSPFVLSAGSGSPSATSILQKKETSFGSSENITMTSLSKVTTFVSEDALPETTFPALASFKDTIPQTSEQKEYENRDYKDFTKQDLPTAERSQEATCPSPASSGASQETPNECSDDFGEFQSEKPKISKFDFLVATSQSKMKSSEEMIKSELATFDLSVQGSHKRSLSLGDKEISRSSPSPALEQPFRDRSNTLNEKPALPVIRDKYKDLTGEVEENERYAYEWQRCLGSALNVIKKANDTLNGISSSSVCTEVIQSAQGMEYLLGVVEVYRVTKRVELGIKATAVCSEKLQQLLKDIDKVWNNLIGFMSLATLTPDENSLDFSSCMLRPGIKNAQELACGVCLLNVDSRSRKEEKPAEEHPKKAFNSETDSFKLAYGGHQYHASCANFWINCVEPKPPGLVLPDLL
Chain of UniProt Q96SB4 (Q96SB4 whole entry, looked up): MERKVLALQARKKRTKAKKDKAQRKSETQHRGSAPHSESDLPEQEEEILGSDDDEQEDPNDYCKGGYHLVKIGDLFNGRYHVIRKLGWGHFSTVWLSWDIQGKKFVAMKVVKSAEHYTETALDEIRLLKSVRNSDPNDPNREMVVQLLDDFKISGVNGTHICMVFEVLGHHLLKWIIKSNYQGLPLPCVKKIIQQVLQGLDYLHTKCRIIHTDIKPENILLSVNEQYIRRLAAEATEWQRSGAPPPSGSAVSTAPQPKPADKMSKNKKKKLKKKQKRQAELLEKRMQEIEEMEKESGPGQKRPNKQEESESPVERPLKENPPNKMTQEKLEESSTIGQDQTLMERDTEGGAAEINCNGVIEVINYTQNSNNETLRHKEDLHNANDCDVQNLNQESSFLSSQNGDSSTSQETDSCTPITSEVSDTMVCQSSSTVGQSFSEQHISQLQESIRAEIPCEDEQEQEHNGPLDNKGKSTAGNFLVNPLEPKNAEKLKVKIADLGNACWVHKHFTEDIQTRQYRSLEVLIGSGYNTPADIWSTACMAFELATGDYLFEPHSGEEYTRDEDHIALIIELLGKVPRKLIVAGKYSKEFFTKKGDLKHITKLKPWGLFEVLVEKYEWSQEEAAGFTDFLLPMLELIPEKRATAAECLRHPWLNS
Chain of UniProt O95347 (O95347 whole entry, looked up): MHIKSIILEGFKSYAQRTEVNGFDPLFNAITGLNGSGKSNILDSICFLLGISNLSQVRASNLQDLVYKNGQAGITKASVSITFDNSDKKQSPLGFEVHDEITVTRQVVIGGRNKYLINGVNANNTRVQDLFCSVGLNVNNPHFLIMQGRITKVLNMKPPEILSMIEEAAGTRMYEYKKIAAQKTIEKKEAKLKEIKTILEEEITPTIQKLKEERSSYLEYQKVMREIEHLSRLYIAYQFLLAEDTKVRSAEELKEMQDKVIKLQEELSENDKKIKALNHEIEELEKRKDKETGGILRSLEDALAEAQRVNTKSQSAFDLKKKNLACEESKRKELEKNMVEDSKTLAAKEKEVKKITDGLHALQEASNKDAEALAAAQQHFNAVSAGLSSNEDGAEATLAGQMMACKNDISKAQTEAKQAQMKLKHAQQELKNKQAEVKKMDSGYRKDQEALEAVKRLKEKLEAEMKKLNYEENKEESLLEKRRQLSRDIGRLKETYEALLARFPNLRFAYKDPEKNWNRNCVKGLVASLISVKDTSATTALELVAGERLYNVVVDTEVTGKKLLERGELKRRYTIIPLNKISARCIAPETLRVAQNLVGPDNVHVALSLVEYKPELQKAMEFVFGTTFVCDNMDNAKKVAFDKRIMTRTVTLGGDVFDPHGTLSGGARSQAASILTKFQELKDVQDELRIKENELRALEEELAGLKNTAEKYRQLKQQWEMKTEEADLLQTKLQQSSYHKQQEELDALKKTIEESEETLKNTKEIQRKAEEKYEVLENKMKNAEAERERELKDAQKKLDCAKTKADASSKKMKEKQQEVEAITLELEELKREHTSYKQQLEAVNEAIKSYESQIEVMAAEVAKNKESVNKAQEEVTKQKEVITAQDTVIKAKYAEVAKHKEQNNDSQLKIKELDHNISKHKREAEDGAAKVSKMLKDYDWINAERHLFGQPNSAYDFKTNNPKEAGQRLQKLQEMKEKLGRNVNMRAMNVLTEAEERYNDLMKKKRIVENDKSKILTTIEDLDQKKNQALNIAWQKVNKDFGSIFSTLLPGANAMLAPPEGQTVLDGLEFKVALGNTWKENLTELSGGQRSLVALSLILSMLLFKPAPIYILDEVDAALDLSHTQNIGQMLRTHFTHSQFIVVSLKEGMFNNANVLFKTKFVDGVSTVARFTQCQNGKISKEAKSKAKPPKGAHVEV
Chain of UniProt O14975 (O14975 whole entry, looked up): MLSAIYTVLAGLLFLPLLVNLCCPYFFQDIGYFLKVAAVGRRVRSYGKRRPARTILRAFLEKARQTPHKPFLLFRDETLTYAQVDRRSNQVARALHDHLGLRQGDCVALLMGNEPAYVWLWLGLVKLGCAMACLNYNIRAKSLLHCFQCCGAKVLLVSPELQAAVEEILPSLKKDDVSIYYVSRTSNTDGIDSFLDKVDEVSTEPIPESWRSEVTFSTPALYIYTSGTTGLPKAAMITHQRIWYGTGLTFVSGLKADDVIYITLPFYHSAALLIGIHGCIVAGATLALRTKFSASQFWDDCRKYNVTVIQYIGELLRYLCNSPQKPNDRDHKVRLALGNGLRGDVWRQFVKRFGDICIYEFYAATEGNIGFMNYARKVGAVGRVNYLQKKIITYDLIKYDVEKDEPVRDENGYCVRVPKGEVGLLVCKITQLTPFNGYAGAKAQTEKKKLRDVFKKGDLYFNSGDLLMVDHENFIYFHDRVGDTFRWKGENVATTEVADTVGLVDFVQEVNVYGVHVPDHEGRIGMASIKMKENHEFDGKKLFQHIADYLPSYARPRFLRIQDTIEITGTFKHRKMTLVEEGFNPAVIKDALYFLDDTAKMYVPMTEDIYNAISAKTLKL
Chain of UniProt Q8NB90 (Q8NB90 whole entry, looked up): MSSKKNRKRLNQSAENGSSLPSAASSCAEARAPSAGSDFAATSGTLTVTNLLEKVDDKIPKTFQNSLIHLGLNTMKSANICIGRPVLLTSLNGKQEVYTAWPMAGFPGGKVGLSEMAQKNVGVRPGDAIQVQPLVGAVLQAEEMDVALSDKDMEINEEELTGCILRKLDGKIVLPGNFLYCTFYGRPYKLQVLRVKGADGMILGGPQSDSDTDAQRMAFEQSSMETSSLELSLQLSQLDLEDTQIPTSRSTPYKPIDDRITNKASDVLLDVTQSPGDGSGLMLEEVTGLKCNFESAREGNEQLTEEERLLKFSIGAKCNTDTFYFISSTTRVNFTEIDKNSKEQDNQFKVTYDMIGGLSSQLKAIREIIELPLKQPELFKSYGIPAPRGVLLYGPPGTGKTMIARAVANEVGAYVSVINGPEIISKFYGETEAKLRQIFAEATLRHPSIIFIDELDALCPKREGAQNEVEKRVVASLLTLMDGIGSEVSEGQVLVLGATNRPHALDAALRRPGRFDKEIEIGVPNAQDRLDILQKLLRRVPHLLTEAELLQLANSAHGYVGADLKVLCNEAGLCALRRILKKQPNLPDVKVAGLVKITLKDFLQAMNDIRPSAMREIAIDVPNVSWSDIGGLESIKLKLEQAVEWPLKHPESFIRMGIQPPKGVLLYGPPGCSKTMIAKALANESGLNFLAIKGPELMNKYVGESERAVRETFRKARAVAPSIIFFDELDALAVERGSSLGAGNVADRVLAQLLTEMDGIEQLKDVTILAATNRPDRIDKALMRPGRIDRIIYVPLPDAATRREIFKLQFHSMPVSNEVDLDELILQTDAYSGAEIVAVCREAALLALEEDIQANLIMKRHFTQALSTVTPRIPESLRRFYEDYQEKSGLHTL
Chain of UniProt Q9HBM1 (Q9HBM1 whole entry, looked up): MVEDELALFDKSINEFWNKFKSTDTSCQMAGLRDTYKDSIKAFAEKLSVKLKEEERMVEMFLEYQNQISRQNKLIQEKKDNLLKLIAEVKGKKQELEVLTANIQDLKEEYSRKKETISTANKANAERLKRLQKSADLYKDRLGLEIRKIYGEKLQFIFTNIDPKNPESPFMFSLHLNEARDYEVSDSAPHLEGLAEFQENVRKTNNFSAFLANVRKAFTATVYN

Row | Target | log2 fold change [1] | log2 fold change [2] | log2 fold change [3] | log2 fold change [4] | log2 fold change [5] | log2 fold change [6] | log2 fold change [7] | log2 fold change [8] | log2 fold change [9] | log2 fold change [10] | log2 fold change [11] | log2 fold change [12] | log2 fold change [13] | log2 fold change [14] | log2 fold change [15] | log2 fold change [16] | log2 fold change [17] | log2 fold change [18] | log2 fold change [19] | log2 fold change [20]
1 | STIM1 (UniProt Q13586) | -0.037 | 0.089 | -0.014 | 0.021 | 0.001 | -0.016 | -0.059 | -0.009 | 0.005 | -0.01 | 0.033 | 0.043 | 0.023 | -0.021 | 0.027 | 0.003 | 0.023 | 0.001 | 0.008 | 0.027
2 | SNCA (UniProt P37840) | -0.265 | -0.037 | 0.098 | 0.025 | -0.147 | -0.02 | 0.044 | -0.056 | -0.085 | 0.019 | 0.102 | -0.148 | 0.028 | 0.02 | 0.013 | 0.036 | -0.068 | -0.042 | -0.059 | 0.028
3 | STAT2 (UniProt P52630) | -0.009 | 0.033 | -0.102 | -0.01 | 0.034 | 0.003 | -0.032 | 0.002 | 0.018 | -0.018 | 0.007 | 0.007 | 0.04 | -0.026 | -0.003 | 0.009 | -0.002 | -0.059 | 0.003 | 0.004
4 | SMG6 (UniProt Q86US8) | -0.038 | 0.026 | 0.012 | 0.009 | 0.021 | 0 | -0.092 | -0.04 | -0.005 | 0.026 | 0.071 | -0.061 | 0.034 | -0.016 | 0.012 | 0.074 | 0.006 | 0.004 | 0.047 | 0.059
5 | SPC25 (UniProt Q9HBM1) | 0.021 | -0.065 | -0.006 | 0.059 | -0.034 | 0.021 | -0.006 | -0.039 | 0.018 | 0.027 | 0 | -0.058 | -0.038 | 0.015 | -0.002 | -0.032 | -0.017 | 0.016 | 0.002 | 0.006
6 | SMC2 (UniProt O95347) | -0.001 | -0.011 | -0.011 | 0.001 | 0.012 | 0.013 | -0.036 | 0.003 | -0.008 | -0.019 | 0.014 | -0.011 | -0.016 | -0.008 | 0.014 | -0.012 | 0 | 0 | 0.013 | 0.001
7 | SYNRG (UniProt Q9UMZ2) | 0.029 | -0.037 | 0.078 | 0.015 | -0.012 | -0.019 | -0.01 | -0.004 | 0.021 | 0.016 | -0.023 | -0.028 | -0.016 | -0.083 | 0.015 | -0.019 | -0.018 | -0.042 | 0.022 | -0.052
8 | SHCBP1 (UniProt Q8NEM2) | 0.034 | 0.01 | -0.035 | -0.023 | 0.007 | 0.032 | 0.005 | 0.014 | -0.014 | 0.018 | -0.04 | 0.023 | 0.026 | 0.031 | 0.012 | 0.009 | 0.002 | -0.008 | 0.056 | -0.041
9 | SMYD3 (UniProt Q9H7B4) | 0.094 | 0.104 | 0.009 | -0.036 | 0.064 | -0.021 | -0.036 | -0.022 | -0.038 | 0.001 | -0.009 | -0.002 | 0.032 | -0.012 | 0.034 | -0.037 | -0.028 | 0.038 | 0.036 | -0.027
10 | SPATA5 (UniProt Q8NB90) | 0.04 | 0.025 | -0.006 | 0.025 | -0.042 | 0.042 | 0.015 | 0.017 | 0.017 | 0.016 | 0.013 | -0.002 | 0.047 | 0.025 | 0.02 | -0.009 | 0.009 | 0.002 | 0.042 | 0.012
11 | SSB (UniProt E7ERC4) | -0.03 | 0.071 | -0.063 | 0 | 0.02 | 0.015 | -0.142 | 0.089 | 0.01 | -0.043 | 0.14 | -0.087 | -0.009 | -0.075 | -0.046 | 0.062 | 0.014 | 0.239 | 0.093 | -0.013
12 | SRPK1 (UniProt Q96SB4) | 0.015 | -0.04 | 0.121 | 0.016 | 0.003 | 0.05 | 0.017 | -0.01 | 0.007 | 0.019 | 0.031 | 0.008 | -0.004 | -0.001 | -0.005 | -0.004 | -0.018 | 0.006 | -0.029 | 0.011
13 | STARD3 isoform 3 (UniProt Q14849) | -0.014 | 0.104 | -0.022 | -0.085 | -0.078 | -0.003 | 0.107 | -0.085 | 0.133 | 0.047 | 0.039 | 0.044 | -0.074 | -0.018 | 0.011 | 0.033 | -0.072 | 0.073 | 0.021 | 0.028
14 | SLC27A2 (UniProt O14975) | -0.025 | 0.478 (active) | -0.122 | 0.099 | 0.048 | 0.007 | -0.016 | -0.038 | -0.035 | 0.614 (active) | 0.243 | -0.024 | -0.013 | 0.245 | 0.11 | -0.041 | -0.035 | 0.069 | -0.089 | 0.031
15 | SMC4 (UniProt Q9NTJ3) | -0.006 | -0.018 | -0.007 | 0 | -0.026 | 0 | -0.046 | -0.015 | -0.014 | -0.009 | -0.002 | -0.005 | -0.015 | -0.012 | -0.009 | -0.006 | 0.002 | -0.016 | 0.023 | 0.013
16 | SMAD2 (UniProt Q15796) | 0.14 | 0.062 | -0.018 | 0.03 | 0.002 | 0.074 | -0.003 | 0.004 | 0.035 | -0.03 | 0.041 | -0.014 | 0.025 | 0.012 | 0.005 | -0.061 | -0.014 | 0.054 | 0.029 | 0.017
